Experimental findings from PubChem BioAssay (NCATS) are described below.

Experiment [1] in a line: AP1 Signaling Pathway (AID 357).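 Also: ME-180 reporter cells stimulated with EGF at its EC50 level; % is scaled to controls: 0 for no effect and ±100 for the full control effect.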 The settings on record: ME-180 (cervical carcinoma) AP-1-bla reporter, EGF-induced, beta-lactamase ratio, 5 h. The method in brief: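 Titration-series screen for positive or negative modulators of EC50 EGF-induced signaling in ME-180 cells carrying an AP-1-driven beta-lactamase reporter. After 5 hours at 37 degrees Celsius, CCF4 460nm/530nm emission ratio gave %Activity; AC50 values derived.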

The target of experiment [2] is Cytochrome P450 1A2 (Homo sapiens) (UniProt P05177). In words: p450-cyp1a2 (AID 410; calls by dose curve; also: potency is read from the fitted curve at half-maximal effect;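 as to activity change, negative = inhibition: -100% = full effect of reference inhibitor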). The settings on record: recombinant CYP1A2, luciferin-ME demethylation, luminescence; series mostly up to 57 µM. The procedure, abridged: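 20nM CYP1A2 with 100uM Luciferin-ME (at Km) in 100mM KPO4; compound preincubated 10 min, NADPH regeneration added, 60 min at room temperature. Luciferin quantified by luminescence after detection reagent; normalized to 57 uM furafylline.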
Cytochrome P450 1A2 (Homo sapiens), sequence (P05177 whole entry, looked up): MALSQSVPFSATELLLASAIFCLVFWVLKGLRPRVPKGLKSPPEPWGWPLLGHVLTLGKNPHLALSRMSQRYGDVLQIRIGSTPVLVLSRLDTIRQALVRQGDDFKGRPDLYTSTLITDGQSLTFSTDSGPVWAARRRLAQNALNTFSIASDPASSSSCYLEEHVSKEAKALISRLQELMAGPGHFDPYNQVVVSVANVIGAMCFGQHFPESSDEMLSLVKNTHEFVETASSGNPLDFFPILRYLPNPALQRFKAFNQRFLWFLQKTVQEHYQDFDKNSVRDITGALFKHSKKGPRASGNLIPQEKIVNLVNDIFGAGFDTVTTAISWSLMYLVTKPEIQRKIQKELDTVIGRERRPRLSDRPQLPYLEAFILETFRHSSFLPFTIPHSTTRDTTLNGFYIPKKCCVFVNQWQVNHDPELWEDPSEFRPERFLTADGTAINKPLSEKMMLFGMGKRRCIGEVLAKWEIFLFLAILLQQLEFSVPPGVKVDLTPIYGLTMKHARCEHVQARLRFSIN

Experiment [3] in a line: NFAT Signaling Pathway (AID 444).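 Also: carbachol stimulus at about its EC50 of 1 µM final; % is scaled to controls: 0 for no effect and ±100 for the full control effect.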 The note with it: Jurkat NFAT-bla M1, carbachol, beta-lactamase ratio, 5 h. The procedure, abridged:
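Jurkat cells with NFAT-driven β-lactamase reporter and co-expressed M1 receptor, stimulated with carbachol (final 1 uM, ~EC50), compound titration, 5 h at 37 °C. CCF4 loaded 1 h at RT; 460/530 nm ratio gave %activity and AC50.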

Experiment [4] concerns the target Lysosomal acid glucosylceramidase (Homo sapiens) (UniProt P04062). In words: Glucocerebrosidase-p2 (AID 348; in the data active = potency below about 10 µM; also: potency is read from the fitted curve at half-maximal effect). The note with it: purified GBA, blue fluorogenic substrate, 40 min. The procedure, abridged: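 Compounds titrated from 0.6 nM upwards against 0.2 nM enzyme in pH 5.9 citric acid/KH2PO4, taurocholate, tween-20; blue fluorogenic substrate 80 uM, 40 min room temperature, stopped and read Ex 365/Em 440 for AC50.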

Where “and” joins values, the source holds several entries; their conditions need not be identical. Equal values may be shown once. Results filed as inconclusive are left out. Where a structure was tested more than once in an assay, its records may differ in their call. Calls of active or inactive are those of the source. Unless noted, calls follow the shape of the dose curve; as a rule, active = well fitted curve in either direction with a large enough effect (not every such curve was filed as active); inconclusive = small, poorly fitted or top-dose-only effect, or another doubt; inactive = flat fitted curve, though single readings scatter.

Lysosomal acid glucosylceramidase (Homo sapiens), sequence (P04062 whole entry, looked up): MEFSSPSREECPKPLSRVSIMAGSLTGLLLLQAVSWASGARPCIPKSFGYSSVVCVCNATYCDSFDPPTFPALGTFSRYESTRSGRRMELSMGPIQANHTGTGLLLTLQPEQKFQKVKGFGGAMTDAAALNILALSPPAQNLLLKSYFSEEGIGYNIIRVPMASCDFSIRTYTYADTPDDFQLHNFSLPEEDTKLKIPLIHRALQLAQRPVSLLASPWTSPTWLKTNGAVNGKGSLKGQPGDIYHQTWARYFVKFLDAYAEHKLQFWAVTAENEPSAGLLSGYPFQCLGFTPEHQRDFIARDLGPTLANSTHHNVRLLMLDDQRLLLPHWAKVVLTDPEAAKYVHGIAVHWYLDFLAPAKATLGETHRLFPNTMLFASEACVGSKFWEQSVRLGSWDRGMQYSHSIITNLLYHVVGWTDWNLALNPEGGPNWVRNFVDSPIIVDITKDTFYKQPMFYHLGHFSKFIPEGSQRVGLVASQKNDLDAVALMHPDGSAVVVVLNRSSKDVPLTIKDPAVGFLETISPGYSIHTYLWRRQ

With `CCN(CC)CCNC(=O)c1cc(S(C)(=O)=O)ccc1OC`, the activity change, negative = inhibition in experiment [1] (at 17.2 µM (top of the series)) is -0.734% (inactive) and 2.54% (inactive); in experiment [1] (at 38 µM (top of the series)) it was 5.15% (inactive); in experiment [3] (at 17.2 µM (top of the series)) it was -6.77% (inactive) and -21.4% (inactive); in experiment [3] (at 38 µM (top of the series)), -5.52% (inactive). Further, in experiment [2], the Potency result is “inactive”.
Take `CC(C)(C)NCC(O)c1cc(O)cc(O)c1` (stereo not given): the activity change, negative = inhibition in experiment [1] (at 17.2 µM (top of the series)) is -16.4% (inactive).
In the case of `CN(C)C(=O)Oc1cccc([N+](C)(C)C)c1`, the activity change, negative = inhibition in experiment [1] (at 17.2 µM (top of the series)) was 6.9% (inactive) and 1.34% (inactive) and 7.06% (inactive); in experiment [1] (at 38 µM (top of the series)), -1.33% (inactive); in experiment [3] (at 17.2 µM (top of the series)), -14.6% (inactive) and 15.5% (inactive) and 0.313% (inactive); in experiment [3] (at 38 µM (top of the series)), 13% (inactive). Also, in experiment [2], the Potency result was “inactive”.
Consider `C[N+](C)(C)CCCCCCCCCC[N+](C)(C)C`, for which the activity change, negative = inhibition in experiment [1] (at 17.2 µM (top of the series)) was 5.88% (inactive) and 0.653% (inactive); in experiment [1] (at 38 µM (top of the series)) it was 6.36% (inactive); in experiment [3] (at 17.2 µM (top of the series)), -20.5% (inactive) and -5.13% (inactive); in experiment [3] (at 38 µM (top of the series)), -4.26% (inactive). Also, in experiment [2], the Potency entry was “inactive”.
For `O=C(O)CP(=O)(O)O`, the Potency in experiment [4] is > 11.4 µM (inactive). For the same compound, the activity change, negative = inhibition in experiment [1] (at 7.69 µM (top of the series)) is 0.401% (inactive); in experiment [1] (at 38 µM (top of the series)), 7.05% (inactive); in experiment [3] (at 7.69 µM (top of the series)) it was -1.52% (inactive); in experiment [3] (at 38 µM (top of the series)), 3.66% (inactive). For the same compound, in experiment [2], the Potency entry is “inactive”.
As to `CN(C)CCOC(=O)COc1ccc(Cl)cc1`, the activity change, negative = inhibition is 0.605% (inactive) in experiment [1] (at 17.2 µM (top of the series)), -0.251% (inactive) in experiment [1] (at 38 µM (top of the series)), 0.868% (inactive) in experiment [3] (at 17.2 µM (top of the series)) and 7.1% (inactive) in experiment [3] (at 38 µM (top of the series)). For the same compound, the Potency in experiment [2] is 15.8 µM (active) and 10 µM (active).
With `O=C1CC2(CCCC2)CC(=O)N1CCCCN1CCN(c2ncccn2)CC1`, the activity change, negative = inhibition was -0.287% (inactive) in experiment [1] (at 17.2 µM (top of the series)), -2.42% (inactive) in experiment [1] (at 38 µM (top of the series)) and -9.19% (inactive) in experiment [3] (at 17.2 µM (top of the series)).
Turning to `NC(N)=NC(=O)Cc1c(Cl)cccc1Cl`, the activity change, negative = inhibition in experiment [1] (at 17.2 µM (top of the series)) is 3.24% (inactive); in experiment [1] (at 38 µM (top of the series)), 6.16% (inactive); in experiment [3] (at 17.2 µM (top of the series)), 3.14% (inactive); in experiment [3] (at 38 µM (top of the series)) it was 2.06% (inactive). Further, in experiment [2], the Potency entry was “inactive”.
In the case of `COc1cc2c(cc1OC)-c1cc(=Nc3c(C)cc(C)cc3C)n(C)c(=O)n1CC2`, the results for the activity change, negative = inhibition in experiment [1] (at 38 µM (top of the series)) and in experiment [3] (at 38 µM (top of the series)) were -25.7% (inactive) and -16.6% (inactive), respectively. Besides, the Potency entry in experiment [2] was “inactive”.
As for `Cc1ccc(=O)n(-c2ccccc2)c1`, the values for the activity change, negative = inhibition in experiment [1] (at 38 µM (top of the series)) and in experiment [3] (at 38 µM (top of the series)) were -0.00383% (inactive) and 14.9% (inactive), respectively. Further, the Potency entry in experiment [2] is “inactive and 31.6 µM (active)”.
As to `CN/C(=C\[N+](=O)[O-])NCCSCc1ccc(CN(C)C)o1`, the activity change, negative = inhibition is -3.39% (inactive) in experiment [1] (at 17.2 µM (top of the series)), -6.59% (inactive) in experiment [1] (at 38 µM (top of the series)), -7.07% (inactive) in experiment [3] (at 17.2 µM (top of the series)) and 1.99% (inactive) in experiment [3] (at 38 µM (top of the series)).
With `CC(C)NNC(=O)c1ccncc1`, the activity change, negative = inhibition was 5.09% (inactive) in experiment [1] (at 17.2 µM (top of the series)), -0.742% (inactive) in experiment [1] (at 38 µM (top of the series)), -0.394% (inactive) in experiment [3] (at 17.2 µM (top of the series)) and -0.596% (inactive) in experiment [3] (at 38 µM (top of the series)). Besides, the Potency entry in experiment [2] is “inactive”.
Turning to `O=C(O)CN(CCN(CC(=O)O)CC(=O)O)CCN(CC(=O)O)CC(=O)O`, the activity change, negative = inhibition in experiment [1] (at 17.2 µM (top of the series)) is -3.91% (inactive); in experiment [1] (at 38 µM (top of the series)) it was 10% (inactive); in experiment [3] (at 17.2 µM (top of the series)), -4.47% (inactive); in experiment [3] (at 38 µM (top of the series)) it was 2.2% (inactive). In experiment [2], the Potency result is “inactive”.
In the case of `CCO/C([O-])=N/c1c[n+](N2CCOCC2)no1`, the activity change, negative = inhibition in experiment [1] (at 17.2 µM (top of the series)) was -2.58% (inactive) and 9.89% (inactive); in experiment [1] (at 38 µM (top of the series)) it was 19.4% (inactive); in experiment [3] (at 17.2 µM (top of the series)), -13.9% (inactive) and -20.6% (inactive); in experiment [3] (at 38 µM (top of the series)), -9.67% (inactive). Also, the Potency result in experiment [2] is “inactive”.
For `Cc1ccc(S(=O)(=O)NC(=O)NN2CCCCCC2)cc1`, the activity change, negative = inhibition was -5.47% (inactive) and 3% (inactive) in experiment [1] (at 17.2 µM (top of the series)); 4.52% (inactive) in experiment [1] (at 38 µM (top of the series)); -5.82% (inactive) and -2.02% (inactive) in experiment [3] (at 17.2 µM (top of the series)); -9.25% (inactive) in experiment [3] (at 38 µM (top of the series)).
Turning to `CC(C)(Oc1ccc(CCNC(=O)c2ccc(Cl)cc2)cc1)C(=O)O`, the activity change, negative = inhibition in experiment [1] (at 17.2 µM (top of the series)) is 3.65% (inactive) and 3.52% (inactive); in experiment [3] (at 17.2 µM (top of the series)), -9.97% (inactive) and 7.1% (inactive). Further, the Potency result in experiment [2] is “inactive”.
In the case of `C#CCN(C)CCCOc1ccc(Cl)cc1Cl`, the activity change, negative = inhibition in experiment [1] (at 17.2 µM (top of the series)) is -12.7% (inactive); in experiment [1] (at 38 µM (top of the series)) it was -0.876% (inactive); in experiment [3] (at 17.2 µM (top of the series)), -4.25% (inactive); in experiment [3] (at 38 µM (top of the series)), -1.82% (inactive). For the same compound, the Potency in experiment [2] was 631 nM (active) and 158 nM (active).
`FC(F)(F)c1ccccc1-n1ccnc1`: the activity change, negative = inhibition in experiment [1] (at 38 µM (top of the series)) was 7.15% (inactive); in experiment [3] (at 38 µM (top of the series)) it was -3.5% (inactive). For the same compound, the Potency in experiment [2] is 2.51 µM (active) and 251 nM (active).
For `CCn1cc(C(=O)O)c(=O)c2cc3c(cc21)OCO3`, the activity change, negative = inhibition in experiment [1] (at 17.2 µM (top of the series)) was -4.15% (inactive); in experiment [1] (at 38 µM (top of the series)) it was -1.96% (inactive); in experiment [3] (at 17.2 µM (top of the series)), -7.01% (inactive); in experiment [3] (at 38 µM (top of the series)) it was 7.6% (inactive). The Potency in experiment [2] was 5.01 µM (active) and 2.51 µM (active).
With `CCCCNc1c(C(=O)OCC)c(C)nc2c1cnn2CC`, the activity change, negative = inhibition in experiment [1] (at 38 µM (top of the series)) is -13.4% (inactive); in experiment [3] (at 17.2 µM (top of the series)), -22.8% (inactive); in experiment [3] (at 38 µM (top of the series)) it was -0.356% (inactive). Further, the Potency in experiment [2] is 631 nM (active) and 63.1 nM (active).
Take `CC[N+](C)(C)c1cccc(O)c1`: the activity change, negative = inhibition was 1.89% (inactive) and 0.722% (inactive) in experiment [1] (at 17.2 µM (top of the series)); 2.69% (inactive) in experiment [1] (at 38 µM (top of the series)); -26.4% (inactive) in experiment [3] (at 17.2 µM (top of the series)); -18.1% (inactive) in experiment [3] (at 38 µM (top of the series)). For the same compound, the Potency entry in experiment [2] is “inactive”.
`O=C(O)CN(CCOCCOCCN(CC(=O)O)CC(=O)O)CC(=O)O`: the results for the activity change, negative = inhibition in experiment [1] (at 38 µM (top of the series)) and in experiment [3] (at 38 µM (top of the series)) were 4.77% (inactive) and 0.822% (inactive), respectively. Also, the Potency entry in experiment [2] was “inactive”.
Consider `C[N+](C)(C)CCOC(=O)CCC(=O)OCC[N+](C)(C)C`, for which the activity change, negative = inhibition in experiment [1] (at 38 µM (top of the series)) is -1.57% (inactive); in experiment [3] (at 38 µM (top of the series)) it was 1.62% (inactive). For the same compound, in experiment [2], the Potency result was “inactive”.
